Some test systems named below: NCI-H23 lung; NCI-H226 lung; NCI-H322M lung; HOP-62 NSCLC; NCI-H460 lung; HOP-92 NSCLC; A549/ATCC NSCLC; 786-0 renal; COLO 205 colon; DU-145 prostate; K-562 leukemia; MALME-3M melanoma; MDA-MB-231 breast; RXF 393 renal; SF-268 CNS; SF-295 CNS; SF-539 CNS; UACC-257 melanoma; M14 melanoma.
What all share (assay): NCI-60 one-dose screen, 48 h (100 = growth as untreated, 0 = no growth, -100 = all killed)
What all share (settings): 10 µM unless noted

Compounds without any hit were thinned out: in the full panel of roughly 83,000, 20% have a hit.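 Interpretation: 100, growth as untreated; towards 0, rising growth inhibition; 0, no net growth; 0 to -100, cell death. Compounds scoring below 10 were considered active.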 Values without a mark were called inactive. Activity calls are given as the source filed them.

For the compound `CCOc1cc(/C=C/C(=O)C(C(=O)/C=C/c2ccc(OC(=O)CNc3nnc(C)s3)c(OCC)c2)C(=O)CNc2nnc(C)s2)ccc1OC(=O)CNc1nnc(C)s1`, the growth was -2.16% (active) in the experiment with NCI-H23 lung; -14.8% (active) in the experiment on NCI-H226 lung; 6.22% (active) with NCI-H322M lung; 3.59% (active) in the experiment with HOP-62 NSCLC; -46.8% (active) in the experiment with NCI-H460 lung; -25.6% (active) with HOP-92 NSCLC. The growth in the experiment on A549/ATCC NSCLC was 8.11% (active); in the experiment with 786-0 renal it was -73.7% (active); with COLO 205 colon, -55% (active); in the experiment on DU-145 prostate, -68.7% (active); with K-562 leukemia it was -41.8% (active); with MALME-3M melanoma, -20.8% (active). For the same compound, the growth in the experiment with MDA-MB-231 breast was -36.9% (active); in the experiment with RXF 393 renal, -78.5% (active); with SF-268 CNS it was -16.4% (active); with SF-295 CNS, -24.7% (active); in the experiment with SF-539 CNS, -54.5% (active); in the experiment with UACC-257 melanoma, 15.3%. Besides, in the experiment on M14 melanoma, the growth is -26.3% (active).

For `Nc1nc(Nc2ccccc2SSc2ccccc2Nc2nc(N)nc(-c3ccc(I)cc3)n2)nc(-c2ccc(I)cc2)n1`, the growth in the experiment on NCI-H23 lung is 47.3%; in the experiment with NCI-H226 lung, 69.8%; with NCI-H322M lung, 81.1%; in the experiment on HOP-62 NSCLC, 26.1%; in the experiment on NCI-H460 lung, 54.8%; with HOP-92 NSCLC it was 107%. Moreover, the growth was -19.9% (active) in the experiment on A549/ATCC NSCLC; 86.9% with 786-0 renal; 112% in the experiment on COLO 205 colon; 66% in the experiment with DU-145 prostate; 68.7% in the experiment with K-562 leukemia; 103% in the experiment with MALME-3M melanoma. Also, the growth is 55% in the experiment with MDA-MB-231 breast; 88.2% with RXF 393 renal; 43% with SF-268 CNS; 47.6% in the experiment with SF-295 CNS; 89.2% in the experiment on SF-539 CNS; 110% with UACC-257 melanoma. Besides, in the experiment on M14 melanoma, the growth was 77.2%.

With `CC1CN(C2CCCCC2)C(=O)NC1=O` (configuration not stated), the growth is 114% with NCI-H23 lung; 101% with NCI-H226 lung; 80.5% in the experiment with NCI-H322M lung; 108% in the experiment with HOP-62 NSCLC; 114% with NCI-H460 lung; 92% in the experiment on HOP-92 NSCLC. The growth in the experiment on A549/ATCC NSCLC is 104%; in the experiment on 786-0 renal, 110%; with COLO 205 colon, 101%; in the experiment with DU-145 prostate it was 113%; in the experiment on K-562 leukemia, 103%; in the experiment with MALME-3M melanoma, 108%. Also, the growth is 104% with MDA-MB-231 breast; 110% in the experiment on RXF 393 renal; 105% with SF-268 CNS; 108% in the experiment on SF-295 CNS; 106% with SF-539 CNS; 109% with UACC-257 melanoma. In addition, the growth in the experiment on M14 melanoma was 99.3%.

For the compound `CN(C)c1ncnc2c1ncn2C1CCCCO1` (configuration not stated), the growth with NCI-H23 lung was 101%; in the experiment with NCI-H226 lung, 98.5%; with NCI-H322M lung, 98.9%; in the experiment on HOP-62 NSCLC it was 110%; in the experiment on NCI-H460 lung it was 113%; with HOP-92 NSCLC, 71%. For the same compound, the growth with A549/ATCC NSCLC was 104%; in the experiment with 786-0 renal, 99.4%; in the experiment with COLO 205 colon, 98.3%; in the experiment with DU-145 prostate, 115%; in the experiment on K-562 leukemia, 102%; with MALME-3M melanoma, 101%. For the same compound, the growth was 106% in the experiment on MDA-MB-231 breast; 114% in the experiment with RXF 393 renal; 106% in the experiment on SF-268 CNS; 116% in the experiment with SF-295 CNS; 103% in the experiment with SF-539 CNS; 106% with UACC-257 melanoma. Besides, the growth with M14 melanoma was 105%.

Regarding `C[C@@H]1C[C@@H]([C@@H](CC2CC(=O)NC(=O)C2)OC(=O)CC(=O)c2ccccc2)C(=O)[C@@H](C)C1`, the growth in the experiment on NCI-H23 lung was 13.9%; in the experiment with NCI-H226 lung it was 4.07% (active); in the experiment with NCI-H322M lung it was -19.5% (active); in the experiment with HOP-62 NSCLC, 13.5%; in the experiment with NCI-H460 lung, 12.1%; in the experiment with HOP-92 NSCLC, 9.2% (active). In addition, the growth in the experiment on A549/ATCC NSCLC was 1.76% (active); in the experiment with 786-0 renal it was 1.2% (active); in the experiment with COLO 205 colon it was 10.2%; in the experiment with DU-145 prostate, 11.8%; with K-562 leukemia it was 17.7%; in the experiment with MALME-3M melanoma, -0.912% (active). Besides, the growth in the experiment on MDA-MB-231 breast is 17.5%; with RXF 393 renal, -13.7% (active); with SF-268 CNS, 15.6%; in the experiment on SF-295 CNS, 4.68% (active); in the experiment with SF-539 CNS, 5.1% (active); in the experiment on UACC-257 melanoma it was -4.59% (active). The growth with M14 melanoma is 10.9%.

Regarding `CCCCN=C(N)c1ccc(OCCSCCOc2ccc(C(N)=NCCCC)cc2)cc1`, the growth in the experiment on NCI-H23 lung is 40.4%; with NCI-H226 lung, 59.2%; with NCI-H322M lung, 69.2%; in the experiment on HOP-62 NSCLC, 67.7%; with NCI-H460 lung it was 30.3%; with HOP-92 NSCLC, 40.1%. In addition, the growth was 19.5% with A549/ATCC NSCLC; 82.5% in the experiment with 786-0 renal; 7.64% (active) in the experiment with COLO 205 colon; 55.3% with DU-145 prostate; 40.9% in the experiment with K-562 leukemia; 39.3% in the experiment with MALME-3M melanoma. The growth with MDA-MB-231 breast is 58.7%; with RXF 393 renal, 92.6%; in the experiment on SF-268 CNS it was 35.6%; with SF-295 CNS, -36.4% (active); with SF-539 CNS, 55%; in the experiment on UACC-257 melanoma, 39.9%. For the same compound, in the experiment with M14 melanoma, the growth was 81.6%.

As for `COc1cccc(/C=N\NC(=O)c2ccncc2)c1O`, the growth in the experiment with NCI-H23 lung is 58.5%; in the experiment on NCI-H226 lung, 61.8%; in the experiment with NCI-H322M lung, 19%; in the experiment with HOP-62 NSCLC, 50.8%; in the experiment with NCI-H460 lung, 15.9%; with HOP-92 NSCLC, 55.1%. For the same compound, the growth in the experiment with A549/ATCC NSCLC is 73.2%; in the experiment on 786-0 renal, 35.5%; in the experiment on COLO 205 colon it was 50.1%; with DU-145 prostate it was 51.7%; in the experiment on K-562 leukemia, 71.2%; with MALME-3M melanoma, 68.3%. Besides, the growth in the experiment on MDA-MB-231 breast is 47.1%; in the experiment on RXF 393 renal, 57.3%; in the experiment on SF-268 CNS, 42.2%; with SF-295 CNS it was 55.8%; in the experiment on SF-539 CNS, 55.7%; in the experiment on UACC-257 melanoma it was 49.6%. In addition, the growth in the experiment with M14 melanoma is 34.4%.

On to `N#Cc1ccccc1C#Cc1ccccc1C#Cc1ccc(OCCCCCCOc2ccc(C#Cc3ccccc3C#Cc3ccccc3C#N)cc2)cc1`, for which the growth was 99.4% with NCI-H23 lung; 102% in the experiment on NCI-H226 lung; 105% in the experiment on NCI-H322M lung; 103% in the experiment on HOP-62 NSCLC; 116% with NCI-H460 lung; 91.6% in the experiment on HOP-92 NSCLC. Besides, the growth with A549/ATCC NSCLC is 94%; in the experiment on 786-0 renal, 98.4%; with COLO 205 colon, 119%; with DU-145 prostate, 111%; with K-562 leukemia, 96.7%; in the experiment on MALME-3M melanoma it was 102%. For the same compound, the growth in the experiment on MDA-MB-231 breast was 88.5%; with RXF 393 renal, 97.7%; in the experiment on SF-268 CNS it was 115%; with SF-295 CNS it was 106%; with SF-539 CNS, 97.6%; with UACC-257 melanoma it was 103%. In the experiment on M14 melanoma, the growth is 85.8%.

The values above are taken from PubChem BioAssay (NCI).
